Screens deposited in PubChem by National Center for Advancing Translational Sciences (NCATS).
PLK1 PBD inh: qHTS for Inhibitors of PLK1-PDB (polo-like kinase 1 - polo-box domain): Primary Screen; Serine/threonine-protein kinase PLK1 (Homo sapiens), P53350; Plk1 PBD binding of FITC phosphopeptide, fluorescence polarization; Potency, µM, inactives show max response, negative = inhibition, actives largely listed as inhibitors; actives 2.8% (n = 360,000); AID 720504, 2013; further: series mostly up to about 57 µM; on the % scale 0 is the no-effect control and ±100 the full control effect; nearly all actives have a fitted effect of over 65% in size
JMJD2A Tudor inh: qHTS Assay for Inhibitors of JMJD2A-Tudor Domain | Lysine-specific demethylase 4A (Homo sapiens), O75164 | AlphaScreen JMJD2A-Tudor / H3K4me3 peptide binding | Potency, µM (titrated, usually from 114 µM), for the others: top-dose activity change, negative = inhibition, actives largely listed as inhibitors | actives 4.4% (n = 390,000) | AID 504339, 2011; further: on the % scale 0 is the no-effect control and ±100 the full control effect; nearly all actives have a fitted effect of over 50% in size
Sfp inh: qHTS Assay for Inhibitors of Bacillus subtilis Sfp phosphopantetheinyl transferase (PPTase). 4'-phosphopantetheinyl transferase ffp (Bacillus subtilis), Q9F4F7. Biochemical Sfp PPTase activity, qHTS. Potency, µM, for the others: largest response in the series, negative = inhibition, actives largely listed as inhibitors. actives 3.5% (n = 310,000);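 further: the enzyme is Sfp with the accession as filed and its product quenches rhodamine fluorescence; 0% = enzyme reaction without inhibitor and -100% = no enzyme wells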
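Fluorescence-quenching assay with 15 nM Sfp, 5 uM rhodamine-CoA and 12.5 uM BHQ-2-labelled ybbR peptide in pH 7.6 Hepes/MgCl2 buffer. Enzyme was pre-incubated with compound for 15 min at room temperature. Rate was taken from the 30-min fluorescence change (525/598 nm).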
HP1b binding inh: HTS for Inhibitors of HP1-beta Chromodomain Interactions with Methylated Histone Tails; Potency, µM (highest dose often 114 µM), for the others: at the highest dose activity change, negative = inhibition, usual class: inhibitors; AID 540317, 2011; AlphaScreen HP1-beta / biotin-H3K9me3 peptide binding; actives 0.56% (n = 390,000); Chromobox protein homolog 1 (Homo sapiens), P83916; further: nearly all actives have a fitted effect of over 70% in size
Target sequence (P83916 whole entry, looked up): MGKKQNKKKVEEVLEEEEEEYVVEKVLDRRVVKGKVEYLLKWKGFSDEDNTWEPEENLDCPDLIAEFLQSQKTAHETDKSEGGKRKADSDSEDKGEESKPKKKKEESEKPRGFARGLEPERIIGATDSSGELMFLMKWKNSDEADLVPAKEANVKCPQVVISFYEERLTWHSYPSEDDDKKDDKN
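Compound inhibition of the preformed complex between 50 nM HP1-beta and 50 nM biotinylated H3K9me3 peptide was read by AlphaScreen. Buffer was PBS pH 7.4 with 0.01% Tween-20. Incubations ran 30 min at room temperature, with 10 ug/mL donor/acceptor beads.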
BAZ2B block: qHTS Assay for Inhibitors of BAZ2B | AlphaScreen BAZ2B-H3K14Ac peptide displacement | Potency, µM (top dose mostly 114 µM), inactives show top-dose activity change, negative = inhibition, most hits filed as inhibitors | actives 4.4% (n = 360,000) | AID 504333, 2011; further: on the % scale 0 is the no-effect control and ±100 the full control effect; nearly all actives have a fitted effect of over 60% in size
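Protein-peptide AlphaScreen: BAZ2B 50 nM, b-H3K14Ac 50 nM, 1x PBS pH 7.4 + 0.01% Tween-20. Preincubation 30 min RT; cpd 30 min RT (top 110 uM); beads 20 min RT, light-protected.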
G9a inh: qHTS Assay for Inhibitors of Histone Lysine Methyltransferase G9a; Histone-lysine N-methyltransferase EHMT2 (Homo sapiens), Q96KQ7; G9a H3K9 monomethylation, AlphaScreen, 2 h; Potency, µM (series often up to 102 µM), inactives show at the highest dose activity, negative = inhibition, hits mostly inhibitors; actives 8.8% (n = 350,000); further: on the % scale 0 is the no-effect control and ±100 the full control effect; nearly all actives have a fitted effect of over 75% in size
Target sequence (Q96KQ7 913-1193 limits assumed): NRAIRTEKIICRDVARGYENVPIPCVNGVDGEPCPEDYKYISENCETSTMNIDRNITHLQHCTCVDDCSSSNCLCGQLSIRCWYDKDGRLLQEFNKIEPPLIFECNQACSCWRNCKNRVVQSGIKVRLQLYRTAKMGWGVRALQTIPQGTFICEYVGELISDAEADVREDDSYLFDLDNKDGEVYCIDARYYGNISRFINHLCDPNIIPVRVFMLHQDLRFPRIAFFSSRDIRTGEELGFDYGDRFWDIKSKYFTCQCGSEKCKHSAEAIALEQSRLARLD
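Readings reflect AlphaScreen signal from monomethyl-H3K9 antibody detection. HMT at 20 nM; substrate b-H3K9 500 nM; cofactor SAM 20 uM; 2 h RT reaction; compounds tested as titrations in qHTS with 15 min preincubation.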
* marks the source's active call; other numbers are inactive results; ? = inconclusive; . = not tested or not shown; [ ] = remark or other dose. Only some compounds are listed: those with a hit (about 12% of all), similar ones and a draw of the others. The call rests on the fitted dose curve; in most records, active means well fitted curve in the direction sought with a large enough effect; inconclusive means small, poorly fitted or top-dose-only effect, or another doubt; inactive means no such curve, though single readings can be large; an effect the other way counts as inactive or inconclusive. Potency means the concentration at half of the fitted maximal effect.

SMILES | PLK1 PBD inh | JMJD2A Tudor inh | Sfp inh | HP1b binding inh | BAZ2B block | G9a inh
CCCOc1cccc(C2c3c(oc4ccc(F)cc4c3=O)C(=O)N2Cc2ccc3c(c2)OCO3)c1 (stereo unspecified) | . | -14.1% | . | 20.8% | -3.8% | 6.7%[59 µM]
CCOC(=O)c1cc(-c2ccc(N3CCOCC3)cc2)nn1-c1ccccc1C(=O)O | 18.9µM* | 3.16µM* | 0.1% | ? | 12.6µM* | .
CCN1C(=O)S/C(=C/c2ccc(Oc3ccc([N+](=O)[O-])cn3)c(OC)c2)C1=O | 3.0% | -26.5% | 11.2% | 21.4% | 16.2% | ?
Clc1ccc(CNc2ncnc3[nH]ncc23)c(Cl)c1 | -3.0% | -13.3% | . | 22.5% | . | .
Nc1ccc(S(N)(=O)=O)cc1 | -14.8% | -15.1% | 21.3% | 22.4% | . | -17.4%[21.5 µM]
O=C(CN1CCOCC1)Nc1ccc(Oc2ccc(NC(=O)CN3CCOCC3)cc2)cc1 | -3.3% | -4.4% | 13.4% | 23.7% | -3.4% | 11.2µM*
O=C1OC(c2ccc(F)cc2)=N/C1=C\C=C/c1ccccc1 | -26.7% | -25.4% | -7.6% | 36.1% | -18.1% | -3.0%
COc1ccc(OC)c(C2C(C(=O)c3cc4ccccc4o3)=C(O)C(=O)N2c2cc(C)on2)c1 (stereo unspecified) | -27.6% | -31.1% | 6.3% | -5.5% | -4.3% | ?
Cc1cc(C)c2sc(NC(=O)C3=COCCO3)nc2c1 | -1.0% | -15.8% | 6.0% | 31.1% | -13.0% | 72.5%
Cc1nn(-c2ccc(N3CCCC3)nn2)c(C)c1CCC(=O)Nc1ccc(F)c(Cl)c1 | . | ? | . | 42.4% | -27.0% | -3.0%[59 µM]
CN(C1CCCCC1)S(=O)(=O)c1ccc(=S)[nH]c1 | 21.2µM* | -19.5% | . | -10.7% | 30.9% | -17.9%[12.7 µM]
CCOC(=O)c1cc(-c2ccccc2)n(-c2cccc(C(=O)NC(C)CC)c2)c1C (stereo unspecified) | . | -26.6% | . | -3.5% | -26.0% | ?
Cc1ccsc1/C=C1/C(=O)NN(c2ccccc2)C1=O | -20.8% | ? | 11.2% | -17.1% | ? | -19.2%[59 µM]
Cc1ccc(S(=O)(=O)N(C)C)cc1NC(=S)NNC(=O)C1CC1 | -3.3% | -10.8% | 4.9% | 20.7% | -20.4% | 1.5%[59 µM]
CCNc1nc(NCC)n2c(SCC(=O)NC34CC5CC(CC(C5)C3)C4)nnc2n1 | -7.9% | -11.4% | 5.9% | 20.8% | -3.6% | 3.5%[59 µM]
Cc1nc2sc(C(=O)Nc3ccccc3)c(N)c2c(C)c1[N+](=O)[O-] | 26.7µM* | ? | 1.2% | ? | . | -44.0%
Cc1[nH]c2ccccc2c1C(O)CN1CCN(c2cccc(C(F)(F)F)c2)CC1 (stereo unspecified) | -8.6% | 56.2µM* | -18.7% | ? | 39.8µM* | 56.2µM*
O=C(Nc1cccc(C(F)(F)F)c1)c1cc2nc(-c3ccc4c(c3)OCO4)cc(C(F)(F)F)n2n1 | . | -9.0% | . | 23.7% | -18.7% | -3.8%[59 µM]
c1ccc(OCc2nn3c(-c4cccnc4)nnc3s2)cc1 | -1.2% | -4.5% | -12.3% | 32.7% | 24.3% | 16.8%[12.7 µM]
O=C1Nc2ccccc2/C1=C/C(=O)c1cccs1 | 16.8µM* | -26.8%[57.1 µM] | 44.7µM* | -25.1% | 35.5µM* | ?
COc1cc(NC(=O)NC(C)(C(F)(F)F)C(F)(F)F)cc(OC)c1OC | -12.9% | -4.7%[57.1 µM] | 6.7% | 18.2% | 0.4% | 50.1µM*
Cc1ccccc1NC(=S)N(CCN(C)C)C(C)c1ccco1 (stereo unspecified) | -7.4% | -8.1% | 19.0% | 7.8% | -3.9% | 1.7%[59 µM]
COc1cccc(/C=C2\SC(=S)N(C(C(=O)O)c3ccccc3)C2=O)c1OC (stereo unspecified) | ? | ? | 79.4µM* | ? | ? | ?
O=C(Cn1c(=O)c2cc(Cl)ccc2n2nncc12)Nc1ccccc1 | . | -11.9% | . | 23.9% | 0.7% | 1.5%[59 µM]
CN(CCO)CCOCCOc1cccc2ccccc12 | -11.7% | 10µM* | ? | ? | . | ?
SMILES | PLK1 PBD inh | JMJD2A Tudor inh | Sfp inh | HP1b binding inh | BAZ2B block | G9a inh
COc1ccc(N2CCN(Cc3cc4c(cc3O)CCC4)CC2)cc1 | 1.0% | 15.8µM* | -19.2% | -52.8% | 31.6µM* | ?
CC(C)OP(=O)(c1ccc(N(C)C)cc1)C(O)c1ccc(N(C)C)cc1 (stereo unspecified) | -2.8% | 4.47µM* | 10.2% | 10.7% | -11.9% | 15.5%[0.501 µM]
Fc1ccccc1NC(=S)NCCc1ccccc1 | 2.99µM* | -21.2%[11.4 µM] | 10.0% | 76.1% | -0.9% | 15.4%[59 µM]
CC1CCCN(C(=O)C2CCN(CC3CC=CCC3)CC2)C1 (stereo unspecified) | -7.2% | 8.91µM* | -3.9% | ? | 6.9% | ?
CCN(CC)c1ccc(S(=O)(=O)N2CCOCC2)cc1NC(=O)CSC(=S)N1CCCC1 | 13.4µM* | ? | 25.1µM* | 6.9% | -23.9% | 7.94µM*
Cn1c(-c2ccccc2)cnc1NCc1ccc(F)cc1 | 0.5% | 35.5µM* | -31.8% | ? | ? | .
CSCC[C@H](NC(=O)[C@H](CC(C)C)NC(=O)CNC(=O)[C@H](Cc1ccc(O)cc1)NC(=O)[C@H](Cc1ccccc1)NC(=O)[C@H](CCC(N)=O)NC(=O)[C@H](CCC(N)=O)NC(=O)[C@@H]1CCCN1C(=O)[C@H](CCCCN)NC(=O)[C@@H]1CCCN1C(=O)[C@@H](N)CCCN=C(N)N)C(N)=O | . | . | -1.5% | . | . | .
Cc1cc(F)ccc1NC(=O)CCS(=O)(=O)c1cccc2nsnc12 | . | -16.0% | . | 15.1% | 1.1% | -8.6%[59 µM]
N#C/C(=C\c1cccnc1)C(=O)Nc1cccc2ccccc12 | ? | -26.2% | ? | 2.6% | 3.4% | 50.1µM*
Cc1nn(C)cc1C(=O)Nc1ccc2c(c1)OCCO2 | -25.9% | -10.3% | 50.1µM* | -5.0% | 3.4% | 31.6µM*
Cc1ccc(N=Nc2c(N)[nH]n3c(=O)cc(-c4ccccc4)nc23)cc1 | ? | ? | 6.6% | ? | 4.4%[57.1 µM] | ?
